This is one part of a sample in which hits are shown more often than they occur.
Tgondii IFNg: T. gondii growth inhibition under IFN-gamma | activity change, negative = inhibition, % (test concentration not listed) | AID 1259416 | Toxoplasma gondii growth in IFN-gamma-treated host cells; stronger effect = lower value | actives 3.8% (n = 69,000); in the data active = activity change below about -70%, passing the limit was not always enough;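 note: host cells are HeLa cells infected with Toxoplasma gondii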
The depositor's hits bear a star; i = inactive; ! = a repeat was not active.

SMILES	Tgondii IFNg
COc1ccccc1-c1cc(C(=O)Nc2cccc(CCc3ccncc3)c2)[nH]n1	-92*
Cc1cc(C)c(NC(=O)CN2C(=O)CCc3cc(S(=O)(=O)N4CCC(C)CC4)ccc32)c(C)c1	-31
CN(C)Cc1ccc(S(=O)(=O)n2ccc(/C=C/C(=O)NO)c2)cc1	-81*
O=S(=O)(Cc1ccccc1)N1CC2CN(Cc3ccccc3)CC2C1 (stereo not given)	-14
Cc1ccc(CN(CCc2nc3ccccc3[nH]2)C(=O)Nc2ccccc2C)cc1	15
COc1cccc(N2CC(C(=O)N3CCC(O)(Cn4ccnc4C)CC3)CC2=O)c1 (stereo not given)	108
COc1ccc2cc1Oc1ccc(cc1)C[C@H]1c3cc(c(OC)cc3CCN1C)Oc1c(OC)c(OC)cc3c1[C@H](C2)N(C)CC3	-71*!
COc1ncccc1CN1CCC(N(C)C)CC1C(=O)O (stereo not given)	2
CN1[C@H]2CC[C@@H]1CN(C(=O)c1ccc(-n3cnnc3)cc1)CC2	3
O=C(CCc1c[nH]c2ccccc12)N1CCc2c(cc(-c3cccc(Cl)c3)c(=O)n2CC2CC2)C1	-13
COc1cccc(CC(=O)N2CCC3(CC2)Nc2cc(OC)ccc2-n2cccc23)c1	-34
CC(C)(NC(=O)c1cccs1)C(=O)N1CCCC2(CNC(=O)O2)C1 (stereo not given)	1
Cc1cc(C)n(Cc2cc(C(=O)N(C)CCCn3cccn3)n[nH]2)n1	-5
CC(Nc1nc(-c2nnc(-c3ccccc3)o2)nc2ccccc12)c1ccccc1 (stereo not given)	-94*
COc1ccc2c(c1)NC1(CCN(C(=O)NC34CC5CC(CC(C5)C3)C4)CC1)c1cccn1-2	-68
Cc1nc(CC(=O)N2CCCC3(CC2)CN(C)C(=O)O3)cs1 (stereo not given)	1
COCCN1C(=O)CCC2C1CCN2C(=O)c1ccc2c(c1)OCO2 (stereo not given)	-6
CCS(=O)(=O)N1CCC2(CC1)OC(=O)C(C)=C2C(=O)NCCc1ccc(Cl)cc1	40
O=C(Nc1ccc2c(c1)ncn2-c1ccccc1)c1cccs1	-95*
Cc1cccc(-c2nc(C)c(CCNS(=O)(=O)c3ccccc3F)s2)c1	i
COc1cccc(CC(=O)N2CCC3(CC2)NC(=O)c2cc(C)ccc2N3C)c1	-51
COc1ccc(OC)c(CNc2nc(-c3nnc(-c4cccc(Cl)c4)o3)nc3ccccc23)c1	-103*
COc1cccc(NC(=O)CC2NCCNC2=O)c1 (stereo not given)	46
Cc1nc(C)c(C(=O)Nc2ccc3c(c2)CN(Cc2ccccc2)C3)o1	0
Cc1ccc(S(=O)(=O)Nc2cc(C(C)(C)C)sc2C#N)cc1	1
SMILES	Tgondii IFNg
Cc1cccc(CC2(NC(=O)C(C)n3ccnc3C(C)C)CC2)c1 (stereo not given)	-7
Cc1c(C(=O)NCC(C)n2cncn2)oc2c(C)cccc12 (stereo not given)	-7
O=C1CCc2cc(S(=O)(=O)NCCCc3ccccc3)cc3c2N1CCC3	-70
CC(Nc1nc(CCN)nc2ccccc12)c1ccccc1C(F)(F)F (stereo not given)	-17
O=C(c1ccc(Br)o1)N1CCC2(CC1)Nc1cc(F)ccc1-n1cccc12	-27
O=c1cc(-c2ccc(O)cc2)oc2cc(O)cc(O)c12	53
Cc1cc2c(cc1C)OC1(C=C2)CCN(CC(=O)NCc2ccccn2)CC1	21
N#Cc1c(N2C[C@@H]3NCCO[C@H]3C2)c(F)cc2c(=O)c(C(=O)O)cn(C3CC3)c12	-86*
CCN1C(=O)CCc2cc(NS(=O)(=O)c3ccccc3Cl)ccc21	28
Cc1ccc2[nH]c3c(c2c1)CCNC3=O	-93*
COc1ccc2nc([S@@](=O)Cc3ncc(C)c(OC)c3C)[nH]c2c1	-3
Cc1cccnc1CNS(=O)(=O)c1ccc2c(c1)C(NC(=O)c1ccccc1)CC2 (stereo not given)	10
Cc1noc([C@H]2CNC(=O)[C@H]3CCN(CC(C)C)CC[C@H]32)n1	-1
Cc1ccc(C)c(NC(=O)Cn2ncc3c(N4CCN(c5ccccn5)CC4)ncnc32)c1	-3
Cc1ccc(-c2ccc(OCC(=O)NCC3CCCO3)cc2)cc1 (stereo not given)	26
Cc1cc(C)nc(N2CCC(CNC(=O)CCCc3c[nH]c4ccccc34)CC2)n1	-9
CSc1ncc(C(=O)Nc2cccc(C(=O)N3CCCCC3)c2)cn1	13
Cc1cc(CN(C)C(=O)c2cccc(NCc3ccc(C)s3)c2)on1	-25
Cn1nc(C2CCN(c3ncccc3C(N)=O)CC2)n(-c2ccccc2)c1=O	-64
CC1C(c2ccccc2)N(C)C(c2ccccc2)CC1(O)Cc1ccccc1 (stereo not given)	-85*
Cc1cc(C)c(S(=O)(=O)NCCc2csc(-c3ccc(Cl)cc3)n2)c(C)c1	-9
CC(C)COc1ccccc1CN(C)C(=O)c1cccc(N2CCNC2=O)c1	-6
O=C(Cn1ncc2c(N3CCCCC3)ncnc21)NCc1ccncc1	-29
Cc1nc(-c2ccc(F)cc2)sc1-c1ccc(SCC#N)nn1	106
CNC(=S)Sc1ccc(F)cc1F	38
SMILES	Tgondii IFNg
COc1cccc(C(CNS(=O)(=O)c2ccc3oc(=O)[nH]c3c2)N2CCCC2)c1 (stereo not given)	4
O=C(Cn1c(=O)cc(-c2nc(C3CC3)no2)c2ccccc21)Nc1ccccc1	-53
Cc1ccc(C)c(NC(=O)c2ccc(-c3nc(CN4CCN(c5ccccc5)CC4)c(C)o3)cc2)c1	-40
Cc1ccc(NC(=O)c2c(O)c3ccccc3n(-c3ccccc3)c2=O)c(C)c1	-11
C[C@]12CCC3c4ccc(O)cc4CCC3C1C[C@@H](O)[C@@H]2O (stereo not given in full)	-4
Cc1ccc(C(=O)Nc2ccc(CN3CCN(C)CC3)c(C(F)(F)F)c2)cc1C#Cc1cnc2cccnn12	-79*
COc1cccc(C(=O)N2CCc3c([nH]c4ccccc34)C2c2ccc(Cl)cc2)c1 (stereo not given)	-99*
CCOc1cccc(CC(=O)N2CCC3(CC2)Nc2cc(F)ccc2-n2cccc23)c1OCC	62
COc1ccc(C(=O)Nc2ccc3nc(C)c(C)nc3c2)cc1OCc1ccccn1	11
CCc1nc2ccccc2n1CC(=O)Nc1cccc(N2CCCCS2(=O)=O)c1	-29
Cc1nc(CN2CCc3cnn(C)c3C2COCC2CC2)cs1 (stereo not given)	-4
Cc1ccc2nc(SCC(=O)N3Cc4cnn(CCO)c4C3)[nH]c2c1	-3
Cc1ccc(S(=O)(=O)N2CCn3cc(CN(C)C)nc3C2)cc1	-1
CC(C)N(CCC#N)C(=O)Nc1ccc2c(c1)CCO2	-32
CCN(CC)c1ncnc2c1cnn2CC(=O)NCc1ccc(F)c(Cl)c1	-28
COc1ccc(C(=O)NCCc2sc(-c3cccc(C)c3)nc2C)cc1	224
Cc1cc(C)n(CC(O)Cn2c3ccc(Cl)cc3c3cc(Cl)ccc32)n1 (stereo not given)	-36
Cc1ccc(Nc2nc(C(=O)Nc3ccc4c(c3)OCCO4)nc3ccccc23)cc1	-56
Cc1cc(C(=O)Nc2ccc3c(c2)CCC(=O)N3)no1	31
COc1ccc(-c2ccc(=O)[nH]n2)cc1	-115*
Cc1cc(CN(C)Cc2ccc(-n3cccn3)cc2)n[nH]1	-3
CO[C@H]1CC(O[C@@H]2/C(C)=C/C[C@@H]3C[C@@H](C[C@]4(CC[C@H](C)[C@@H](C5CCCCC5)O4)O3)OC(=O)[C@@H]3C=C(C)/C(=N/O)[C@H]4OC/C(=C\C=C\[C@@H]2C)[C@]43O)O[C@@H](C)C1O (stereo not given in full)	-80*
CO[C@H]1CN(C)C(=O)c2cc(NC(=O)c3nc4ccccc4s3)ccc2OC[C@H](C)NC[C@@H]1C	-17
FC(F)(F)c1cc2[nH]c(=S)[nH]c2cc1Cl	-93*
COc1ccc(CCC(=O)N2CCC(C)(C(=O)NCc3cc(OC)cc(OC)c3)CC2)cc1	27
Cc1ccc(Cc2c(C)[nH]n(-c3nc4ccccc4[nH]3)c2=O)cc1	-98*
Cc1ccc(-c2ccccc2CC2(C(=O)Nc3cccc(C(N)=O)c3)CCOCC2)c(C)c1	11
Cn1cc(N2CCC3(CCN(C(=O)c4cnccn4)C3)C2=O)cn1 (stereo not given)	3
